# Values joined by “and” are separate entries in the source; they are usually repeats but may differ in a detail not shown here. Equal values may be shown once. This is part of a sample that, as a whole, favours compounds with a hit. Of some 83,000 tested, about 20% had one in any assay.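 Growth was measured after 48 h exposure to one concentration of compound in 96-well plates. Values under 10 count as active.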 Active and inactive are the calls of the source.
# Tested on: SW-620 colon
# Assay: NCI-60 one-dose screen, 48 h (100 = growth as untreated, 0 = no growth, -100 = all killed)
# Conditions: 10 µM
# Protocol: Growth inhibition of the SW-620 human tumor cell line is measured as a screen for anti-cancer activity. Cells are grown in 96 well plates and exposed to the test compound for 48 hours. Compounds are tested at a single concentration, which is 10^-5 M for most compounds. The reported endpoint is percent growth (GI% or GIPRCNT), where numbers from 0 - 100% represent growth inhibition, and numbers from -100% - 0 represent cell death. For example, a value of 40 represents 60% growth inhibition. A value of 0 means no net growth occurred over the course of the experiment. A value of -40 indicates 40% of cells at the beginning of the experiment died by the end of the experiment. A value of -100 means all cells are dead at the end of the experiment.
# NCI-60 Human Tumor Cell Lines Screen was performed using the standard one-dose NCI protocol, which is described in more detail at https://dtp.cancer.gov/discovery_development/nci-60/default.htm.
# Compounds with GIPRCNT values below 10 were considered active. Activity score was based on GIPRCNT using the following formula: […]
# Score is 0 for GIPRCNT values of 100 or above, 50 for GIPRCNT values of 0, and 100 for GIPRCNT values of -100.
row,Structure (SMILES),growth
1,S=C(SSC(=S)N1CCCCC1)N1CCCCC1,95.3% (inactive)

# Same assay, conditions: 10 µM unless noted
row,Structure (SMILES),growth
1,Cc1c(N)nc([C@H](CC(N)=O)NC[C@H](N)C(N)=O)nc1C(=O)N[C@H](C(=O)N[C@H](C)[C@@H](O)[C@H](C)C(=O)N[C@H](C(=O)NCCc1nc(-c2nc(C(=O)NCCC[S+](C)C)cs2)cs1)[C@@H](C)O)C(OC1OC(CO)C(O)C(O)C1OC1OC(CO)C(O)C(OC(N)=O)C1O)c1cnc[nH]1 (some centres undefined),83.4% [2.5 µM] (inactive)
2,Oc1cc[c]([Hg][Cl])cc1,105% (inactive)
3,CC1=C2C(=O)[C@H]3[C@@H](CC=C4C[C@@H](O)CC[C@@]43C)[C@@H]2CC[C@]12O[C@@H]1C[C@H](C)CN[C@H]1[C@H]2C,99.2% (inactive)
4,CCCCCCCCCCCC1CCCC(C)N1 (centres undefined),49.4% (inactive)
5,CC(=O)O[C@H]1C[C@@H]2OC3C=C(C)CCC3(C)[C@@]1(C)[C@@]21CO1 (some centres undefined),0.513% (active) and -7.31% (active)
6,C[C@H]1CCC/C=C/[C@@H]2C[C@H](O)C[C@H]2[C@H](O)/C=C/C(=O)O1,-20.4% (active)
7,C[C@]12CC[C@H](O)CC1=CC[C@@H]1[C@@H]2CC[C@]2(C)C(=O)CC[C@@H]12,110% (inactive)
8,CC1=C(CO)C2=C(C)C3(CC3)[C@@](C)(O)C(=O)C2=C1,26.3% (inactive)
9,CCC(=O)OC1CCn2c1nc1c2C(=O)C(C)=C(N2CC2)C1=O (centres undefined),3.77% (active)
10,COC1CC(CC2CCC(C)C(C(C)C(=O)O)O2)OC2(OC(C)(C3CCC(C)(C4OC(C5OC(O)(CO)C(C)CC5C)CC4C)O3)CC2C)C1C (centres undefined),6.56% (active)
11,CO[C@H](/C(C)=C/C=C/C(C)=C/c1coc(C)n1)[C@H](C)[C@H]1C[C@@H](O)[C@@]2(C)O[C@H]2/C=C/[C@@H](C)[C@@H]2C[C@@H](CC(=O)O2)C[C@H]2O[C@@H]2C(=O)O1,21.5% (inactive)
12,COc1cccc2c1cc([N+](=O)[O-])c1c(C(=O)O)cc3c(c12)OCO3,79.5% (inactive) and 109% (inactive)
13,CCOC(=O)C(NC(=O)C(Cc1ccc(N(CCCl)CCCl)cc1)NC(C)=O)C(C)C (centres undefined),69.4% (inactive)
14,CN1CCN(c2ccc([N+](=O)[O-])c3no[n+]([O-])c23)CC1,-70.9% (active)
15,CC[C@@]1(O)C(=O)OCc2c1cc1n(c2=O)Cc2cc3ccccc3nc2-1,-1.68% (active)
16,CC[C@](O)(C(=O)O)c1cc2n(c(=O)c1CO)Cc1cc3ccccc3nc1-2,-30% (active)
17,COC1=C(C)C(=O)C2=C(C1=O)C(CO)N1C(C#N)C3CC4C(C1C2N1CCOC41)N3C (centres undefined),-28% (active)
18,COc1ccc(OC)c(/C=C/[N+](=O)[O-])c1,-38.7% (active)
19,Cc1cc(N=Nc2ccccc2C)ccc1N,84.7% (inactive)
20,CC[n+]1c(-c2ccccc2)c2cc(N)ccc2c2ccc(N)cc21,17.9% (inactive)
21,NCCc1ccc(OCc2ccccc2)c(OCc2ccccc2)c1,83.7% (inactive)
22,CC[C@@]1(O)C[C@H](OC2CC(N(C)C)C(O)C(C)O2)c2c(O)c3c(c(O)c2[C@H]1OC1CC(N(C)C)C(O)C(C)O1)C(=O)c1cccc(O)c1C3=O (some centres undefined),-0.489% (active)
23,CCC1(O)CC(OC2CC(N(C)C)C(OC3CC4OC5CC(=O)C(C)OC5OC4C(C)O3)C(C)O2)c2c(cc3c(c2O)C(=O)c2c(O)ccc(O)c2C3=O)C1C(=O)OC (centres undefined),-11.4% (active)
24,Oc1cccc2cccnc12,48.2% (inactive) and 100% (inactive) and 103% (inactive)
25,COc1ccccc1/C=C(/C)[N+](=O)[O-],49.8% (inactive) and 106% (inactive)
26,CC[C@@]1(O)C[C@H](OC2CC(N(C)C)C(OC3CC(O)C(OC4CCC(=O)C(C)O4)C(C)O3)C(C)O2)c2c(cc3c(c2O)C(=O)c2c(O)ccc(O)c2C3=O)[C@H]1C(=O)OC (some centres undefined),-1.19% (active)
27,Cc1ccc(C(=O)OC(C(=O)O)C(OC(=O)c2ccc(C)cc2)C(=O)O)cc1 (centres undefined) (tested in a mixture with another compound),53.4% (inactive)

# Same assay, conditions: 100 µM
row,Structure (SMILES),growth
1,S=C(SSC(=S)N1CCCCC1)N1CCCCC1,-55.7% (active)

# Source: PubChem BioAssay (NCI)
